# High-throughput results from PubChem BioAssay.
# gsp agonist: activates gsp, the McCune-Albright syndrome mutation; gsp mutant cells, cAMP HTRF, 30 min; Potency, µM (highest dose often 76.9 µM), without a hit: at the top dose activation (cAMP increase), usual class: activators; 340,000 compounds, 0.13% hits; active = well fitted activation curve with a large enough effect; inconclusive = small, poorly fitted or top-dose-only effect, or another doubt; inactive = no such curve, though single readings can be large or run the other way; cell line not stated here;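 also: phosphodiesterase inhibitor Ro 20-1724 added with compounds to block cAMP breakdown; potency is read from the fitted curve at half-maximal effect; nearly all actives have a fitted effect of over 60% in size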
#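 Cells stably selected in G418 were plated at 2000/well, grown 16-24 hr, then given compounds in DMSO with the PDE inhibitor […] (300 uM solution added) for 30 min at 37C; cAMP was read by HTRF.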
# hERG WT inh: inhibitors of human wildtype KCNH2 potassium channel; activity change, % at 1.84 µM; U2OS, BacMam KCNH2, thallium flux FluxOr; hits give low values; 340,000 compounds, 0.37% hits; Q12809;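 active = maximum activity change below -70%; inconclusive = maximum activity change between -70% and -50%; inactive = maximum activity change above -50%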; also: % is scaled to controls: 0 for no effect and ±100 for the full control effect
#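 U2OS cells transduced with wild-type KCNH2 virus are loaded with FluxOr dye for 45 min, and thallium flux is measured in kinetic reads before and after stimulation buffer. Rate constants are normalized to DMSO controls.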
# KCNH2 3.1 inh: inhibitors of human KCNH2 3.1 potassium channel isoform. U2OS KCNH2 3.1, thallium flux FluxOr; hits give low values. AID 720553. 340,000 compounds, 0.95% hits. activity change, % (tested at about 1.8 µM);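 active = maximum activity change below -70%; inconclusive = maximum activity change from -70% to -50%; inactive = maximum activity change above -50%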;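 also: thallium influx rate constant from kinetic fluorescence after stimulation buffer; % is scaled to controls: 0 for no effect and ±100 for the full control effect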
#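 Channel expression came from 3.1 mutant virus (1.77 x 10^8 /mL) applied to suspended U2OS cells for 4 h. Flux was tracked with FluxOr dye plus Red40 quencher, and kinetic rate constants normalized to controls.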
# pAkt inh: inhibitors of Akt phosphorylation; AID 651550; Neuro2A IGF-stimulated pAkt S473 HTRF, 20 min; hits give low values; activity change, % for hits at 50 µM; 360,000 compounds, 0.32% hits; in the data active = activity change below about -80%; inconclusive = mostly about -51% to -80%; also: % is scaled to controls: 0 for no effect and ±100 for the full control effect
#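 Single-point screen (50 µM final compound) in Neuro2A cells stimulated 20 min with 6 nM IGF at 37 deg C. After lysis, Ser473-phosphorylated Akt read by HTRF (ex 330 nm, em 615/665 nm) as the 665/615 ratio.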
# GRP78 ERSR act: inducers of ER stress response in human glioma cells. U87-MG GRP78 promoter luciferase reporter, 16 h. Potency, µM, inactives show top-dose activation, usual class: activators. 420,000 compounds, 0.02% hits. AID 602332; active = well fitted activation curve with a large enough effect; inconclusive = small, poorly fitted or top-dose-only effect; inactive = no such curve, though single readings can be large or run the other way; also: potency is read from the fitted curve at half-maximal effect; series mostly up to about 76 µM; % of control where 0% means no effect; nearly all actives have a fitted effect of over 35% in size
#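 ERSR induction read as luciferase luminescence (Bright-Glo, 10 min at room temperature) in stably transfected human U87-MG glioma cells exposed to compounds for 16 h, using GRP78 as sensor.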
# gsp antag: gsp mutant antagonism | Potency, µM (titrated, usually from 76.9 µM), for inactives: at the top dose activity change, negative = inhibition, actives largely listed as inhibitors | gsp-mutant cells, cAMP HTRF, 30 min | 340,000 compounds, 0.4% hits; calls by dose curve; cell line not stated here;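 also: intracellular cAMP measured with PDE inhibitor Ro 20-1724 present during compound exposure; potency is read from the fitted curve at half-maximal effect; % is scaled to controls: 0 for no effect and ±100 for the full control effect; nearly all actives have a fitted effect of over 65% in size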
#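 Cells, 2000/well, grown 16–24 h in DMEM 10% FBS with 0.5 mg/ml G418, then compounds plus […] (300 uM addition stock), 30 min at 37C. cAMP read by HTRF (cAMP-d2 and anti-cAMP antibody-K in lysis buffer) after 30 min RT.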
# The depositor's hits bear a star; i = inactive; ? = inconclusive; . = no result given; [ ] = remark or other dose. In the library only some 1.6% were active in any assay of this set; here they are far more common.
SMILES,gsp agonist,hERG WT inh,KCNH2 3.1 inh,pAkt inh,GRP78 ERSR act,gsp antag
CN(C/C=C/c1ccccc1)Cc1cccc2ccccc12,.,14.6,-94.5*,i,-3.6%,-12.7%
COc1ccc2[nH]cc(C(=O)CNc3nccs3)c2c1,.,.,.,.,-4.8%,.
O=C(O)C1CSC2(c3ccc4c(c3)OCCO4)CCC(=O)N12 (stereo not given),-17.6%,-0.6,-9.9,-114.8%*,-1.2%,-4.8%
O=C(O)c1cc2nc(-c3ccc(F)cc3)cc(C(F)(F)F)n2n1,7.9%,-4.0,-2.1,i,-0.6%,-15.9%
CSC1=C(C#N)C(c2ccc3c(c2)OCO3)C2=C(CCCC2=O)N1 (stereo not given),1.7%,1.7,3.7,i,-0.9%,-15.9%
COc1ccc(CCNC(=O)c2ccc(Cl)cc2)cc1OC,-26.9%[15.4 µM],1.5,-8.1,i,-4.6%,-4.2%
Cc1onc(-c2ccccc2)c1C(=O)Nc1ccc(NC(=O)c2c(-c3ccccc3)noc2C)cc1,-1.8%,-6.8,-24.5,i,0.2%,3.5%
CCOc1ccc(OCC(=O)N2CCOCC2)cc1,-39.8%,26.3,3.6,-98.5%*,10.0%,4.8%
COc1cc(=O)n2c(c1C(=O)N(C)Cc1ccsc1)CCN(Cc1c(C)nc3sccn13)CC2,.,.,.,.,-3.7%,.
C#CCN(Cc1ccc(OC)cc1)S(=O)(=O)C=C,.,.,.,.,-8.6%,.
Cn1cc(CNCCCn2ncc3ccccc32)c(-c2ccccc2F)n1,13.0%,14.2,-96.8*,i,-3.8%,1.3%
COc1ccc(OC)c2c(N3CC(C)OC(C)C3)cc(C(F)(F)F)nc12 (stereo not given),4.7%,-4.0,-3.2,-114.2%*,-3.3%,-0.7%
CC1CC(C)CN(S(=O)(=O)c2ccc3c(c2)oc(=O)n3CC(=O)NCc2cccnc2)C1 (stereo not given),16.1%,-157.0*,-1.9,i,-0.1%,-13.7%
Cn1c(SCC(=O)Nc2ccccc2Cl)nnc1C1CC1,-27.3%[15.4 µM],-3.6,44.1,i,-0.7%,10.4%
CCn1c(COc2cccc(C)c2)nnc1SCC(=O)Nc1cccc(C(=O)O)c1,4.6%,2.4,-16.8,i,-2.0%,6.9%
Cn1nnnc1SCC1=C(C(=O)O)N2C(=O)[C@@H](NC(=O)[C@H](OC=O)c3ccccc3)[C@H]2SC1,.,.,.,.,-3.1%,.
FC(F)(F)c1ccc(N2CCN(c3ncnc4c3nnn4Cc3ccccc3)CC2)nc1,16.9%,0.2,-4.5,-86.5%*,-4.4%,4.4%
Cn1c(SCC(=O)N2CCN(c3ccccc3)CC2)nnc1-c1ccco1,?,-77.1*,5.2,i,-3.7%,3.7%
CCS(=O)(=O)Nc1ccc(C2=NN(C(=O)c3ccco3)C(c3cccc(F)c3)C2)cc1 (stereo not given),-17.1%,0.1,-4.1,i,-1.1%,22.4µM*
COc1cccc(Nc2nc3ccccc3nc2NS(=O)(=O)c2cccs2)c1,13.3%,0.8,-3.3,i,2.8%,14.1µM*
Cc1c(C(=O)NC(C)(C)CO)sc2ncnc(NCCN(C)C)c12,.,.,.,.,-3.2%,.
CC(C)(C)NC1=NCCNC(c2ccccc2)=C1,-30.5%,-88.1*,-1.7,i,-0.9%,.
Nc1ccc(/C=C/c2nccc3ccccc23)cc1,.,.,.,.,-6.3%,.
CC(C)(C)c1ccc(C(=O)NCCCN2CCN(CCCNC(=O)c3ccc(C(C)(C)C)cc3)CC2)cc1,0.1%,-5.7,-113.6*,i,-13.1%,1.2%
CC(=O)N1c2c(cc(Br)cc2S(=O)(=O)NCc2ccc(C)cc2)CC1C (stereo not given),11.6%[15.4 µM],16.0,13.6,i,-4.1%,35.5µM*
CCOC(=O)C1CCCN(C(=O)c2ccc3c(c2)N(Cc2ccccc2)C(=O)c2ccccc2S3=O)C1 (stereo not given),-3.1%[15.4 µM],-5.0,-1.5,i,-0.9%,8.91µM*
COCC(=O)Nc1cc(C(=O)N2CC3(C)CC2CC(C)(C)C3)c2c(c1)nc(-c1ccncc1)n2C (stereo not given),.,.,.,.,5.6%,.
